{"source": "paper PMC11062922", "about": "(Nature Chemical Biology, 2023)", "tested_on": "ACVR1B", "settings": "read-out: apparent Kd, n = 1", "note": "Where two headings read alike, the source gives them in different places."}
{"substance": "Lestaurtinib", "values": [{"measurement": "potency estimated from few doses", "setting": "compound concentrations:100 nM and 1000 nM (sheet 'Lestaurtinib' of Supplementary Table 1),run:Lestaurtinib_02339_R1,Plate:MR001", "value": 730, "unit": "nM"}, {"measurement": "potency estimated from few doses", "setting": "compound concentrations:100 nM and 1000 nM (sheet 'Lestaurtinib' of Supplementary Table 1),run:Lestaurtinib_02364_R2,Plate:MR002", "value": 951, "unit": "nM"}, {"measurement": "potency estimated from few doses", "setting": "compound concentrations:100 nM and 1000 nM (sheet 'Lestaurtinib' of Supplementary Table 1),run:Lestaurtinib_02364_R3,Plate:MR002", "value": 661, "unit": "nM"}, {"measurement": "potency estimated from few doses", "setting": "compound concentrations:100 nM and 1000 nM (sheet 'Lestaurtinib' of Supplementary Table 1),run:Lestaurtinib_02367_R1,Plate:MR003", "value": 671, "unit": "nM"}, {"measurement": "potency estimated from few doses", "setting": "compound concentrations:100 nM and 1000 nM (sheet 'Lestaurtinib' of Supplementary Table 1),run:Lestaurtinib_02367_R2,Plate:MR003", "value": 684, "unit": "nM"}, {"measurement": "potency estimated from few doses", "setting": "compound concentrations:100 nM and 1000 nM (sheet 'Lestaurtinib' of Supplementary Table 1),run:Lestaurtinib_02367_R3,Plate:MR003", "value": 783, "unit": "nM"}, {"measurement": "potency estimated from few doses", "setting": "compound concentrations:100 nM and 1000 nM (sheet 'Lestaurtinib' of Supplementary Table 1),run:Lestaurtinib_02381_R1,Plate:MR004", "value": 694, "unit": "nM"}, {"measurement": "potency estimated from few doses", "setting": "compound concentrations:100 nM and 1000 nM (sheet 'Lestaurtinib' of Supplementary Table 1),run:Lestaurtinib_02381_R3,Plate:MR004", "value": 515, "unit": "nM"}, {"measurement": "potency estimated from few doses", "setting": "compound concentrations:100 nM and 1000 nM (sheet 'Lestaurtinib' of Supplementary Table 1),run:Lestaurtinib_02422_R2,Plate:MR006", "value": 951, "unit": "nM"}, {"measurement": "potency estimated from few doses", "setting": "compound concentrations:100 nM and 1000 nM (sheet 'Lestaurtinib' of Supplementary Table 1),run:Lestaurtinib_02437_R1,Plate:MR007", "value": 592, "unit": "nM"}, {"measurement": "potency estimated from few doses", "setting": "compound concentrations:100 nM and 1000 nM (sheet 'Lestaurtinib' of Supplementary Table 1),run:Lestaurtinib_02437_R3,Plate:MR007", "value": 740, "unit": "nM"}, {"measurement": "potency estimated from few doses", "setting": "compound concentrations:100 nM and 1000 nM (sheet 'Lestaurtinib' of Supplementary Table 1),run:Lestaurtinib_02438_R1,Plate:MR008", "value": 415, "unit": "nM"}, {"measurement": "potency estimated from few doses", "setting": "compound concentrations:100 nM and 1000 nM (sheet 'Lestaurtinib' of Supplementary Table 1),run:Lestaurtinib_02443_R2,Plate:MR009", "value": 855, "unit": "nM"}, {"measurement": "potency estimated from few doses", "setting": "compound concentrations:100 nM and 1000 nM (sheet 'Lestaurtinib' of Supplementary Table 1),run:Lestaurtinib_02443_R3,Plate:MR009", "value": 487, "unit": "nM"}, {"measurement": "potency estimated from few doses", "setting": "compound concentrations:100 nM and 1000 nM (sheet 'Lestaurtinib' of Supplementary Table 1),run:Lestaurtinib_02473_R1,Plate:MR010", "value": 479, "unit": "nM"}, {"measurement": "potency estimated from few doses", "setting": "compound concentrations:100 nM and 1000 nM (sheet 'Lestaurtinib' of Supplementary Table 1),run:Lestaurtinib_02473_R2,Plate:MR010", "value": 674, "unit": "nM"}, {"measurement": "potency estimated from few doses", "setting": "compound concentrations:100 nM and 1000 nM (sheet 'Lestaurtinib' of Supplementary Table 1),run:Lestaurtinib_02482_R1,Plate:MR011", "value": 665, "unit": "nM"}, {"measurement": "potency estimated from few doses", "setting": "compound concentrations:100 nM and 1000 nM (sheet 'Lestaurtinib' of Supplementary Table 1),run:Lestaurtinib_02487_R1,Plate:MR012", "value": 741, "unit": "nM"}, {"measurement": "potency estimated from few doses", "setting": "compound concentrations:100 nM and 1000 nM (sheet 'Lestaurtinib' of Supplementary Table 1),run:Lestaurtinib_02487_R2,Plate:MR012", "value": 754, "unit": "nM"}, {"measurement": "potency estimated from few doses", "setting": "compound concentrations:100 nM and 1000 nM (sheet 'Lestaurtinib' of Supplementary Table 1),run:Lestaurtinib_02487_R3,Plate:MR012", "value": 549, "unit": "nM"}, {"measurement": "potency estimated from few doses", "setting": "compound concentrations:100 nM and 1000 nM (sheet 'Lestaurtinib' of Supplementary Table 1),run:Lestaurtinib_02496_R2,Plate:MR013", "value": 776, "unit": "nM"}, {"measurement": "potency estimated from few doses", "setting": "compound concentrations:100 nM and 1000 nM (sheet 'Lestaurtinib' of Supplementary Table 1),run:Lestaurtinib_02496_R3,Plate:MR013", "value": 965, "unit": "nM"}, {"measurement": "potency estimated from few doses", "setting": "compound concentrations:100 nM and 1000 nM (sheet 'Lestaurtinib' of Supplementary Table 1),run:Lestaurtinib_02566_R1,Plate:MR014", "value": 386, "unit": "nM"}, {"measurement": "potency estimated from few doses", "setting": "compound concentrations:100 nM and 1000 nM (sheet 'Lestaurtinib' of Supplementary Table 1),run:Lestaurtinib_02566_R3,Plate:MR014", "value": 479, "unit": "nM"}, {"measurement": "potency estimated from few doses", "setting": "compound concentrations:100 nM and 1000 nM (sheet 'Lestaurtinib' of Supplementary Table 1),run:Lestaurtinib_02577_R3,Plate:MR016", "value": 422, "unit": "nM"}, {"measurement": "potency estimated from few doses", "setting": "compound concentrations:100 nM and 1000 nM (sheet 'Lestaurtinib' of Supplementary Table 1),run:Lestaurtinib_02584_R1,Plate:MR017", "value": 545, "unit": "nM"}, {"measurement": "potency estimated from few doses", "setting": "compound concentrations:100 nM and 1000 nM (sheet 'Lestaurtinib' of Supplementary Table 1),run:Lestaurtinib_02584_R2,Plate:MR017", "value": 970, "unit": "nM"}, {"measurement": "potency estimated from few doses", "setting": "compound concentrations:100 nM and 1000 nM (sheet 'Lestaurtinib' of Supplementary Table 1),run:Lestaurtinib_02584_R3,Plate:MR017", "value": 748, "unit": "nM"}, {"measurement": "potency estimated from few doses", "setting": "compound concentrations:100 nM and 1000 nM (sheet 'Lestaurtinib' of Supplementary Table 1),run:Lestaurtinib_02601_R1,Plate:MR018", "value": 559, "unit": "nM"}, {"measurement": "potency estimated from few doses", "setting": "compound concentrations:100 nM and 1000 nM (sheet 'Lestaurtinib' of Supplementary Table 1),run:Lestaurtinib_02601_R3,Plate:MR018", "value": 707, "unit": "nM"}, {"measurement": "potency estimated from few doses", "setting": "compound concentrations:100 nM and 1000 nM (sheet 'Lestaurtinib' of Supplementary Table 1),run:Lestaurtinib_02606_R1,Plate:MR019", "value": 628, "unit": "nM"}, {"measurement": "potency estimated from few doses", "setting": "compound concentrations:100 nM and 1000 nM (sheet 'Lestaurtinib' of Supplementary Table 1),run:Lestaurtinib_02606_R3,Plate:MR019", "value": 836, "unit": "nM"}, {"measurement": "potency estimated from few doses", "setting": "compound concentrations:100 nM and 1000 nM (sheet 'Lestaurtinib' of Supplementary Table 1),run:Lestaurtinib_02624_R1,Plate:MR020", "value": 613, "unit": "nM"}, {"measurement": "potency estimated from few doses", "setting": "compound concentrations:100 nM and 1000 nM (sheet 'Lestaurtinib' of Supplementary Table 1),run:Lestaurtinib_02624_R3,Plate:MR020", "value": 724, "unit": "nM"}, {"measurement": "potency estimated from few doses", "setting": "compound concentrations:100 nM and 1000 nM (sheet 'Lestaurtinib' of Supplementary Table 1),run:Lestaurtinib_02724_R1,Plate:MR021", "value": 624, "unit": "nM"}, {"measurement": "potency estimated from few doses", "setting": "compound concentrations:100 nM and 1000 nM (sheet 'Lestaurtinib' of Supplementary Table 1),run:Lestaurtinib_02724_R2,Plate:MR021", "value": 755, "unit": "nM"}, {"measurement": "potency estimated from few doses", "setting": "compound concentrations:100 nM and 1000 nM (sheet 'Lestaurtinib' of Supplementary Table 1),run:Lestaurtinib_02741_R3,Plate:MR023", "value": 712, "unit": "nM"}]}
